The panel holds about 83,000 compounds, 20% with a hit somewhere; the sample as a whole holds those more often.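 Note: values are percent growth. 100 is the growth of untreated cells, values between 100 and 0 indicate rising inhibition; between -100 and 0 indicates cell death.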 A number with no mark means an inactive call. The source made the active and inactive calls. How the source made its calls: active means growth percent below 10; inactive means the rest.
Experiments:
Assay in all cases: NCI-60 one-dose screen, 48 h (100 = growth as untreated, 0 = no growth, -100 = all killed)
Details in all cases: 10 µM unless noted
NCI-H23 lung = tested on: NCI-H23 lung
NCI-H226 lung = tested on: NCI-H226 lung
NCI-H322M lung = tested on: NCI-H322M lung
HOP-62 NSCLC = tested on: HOP-62 NSCLC
NCI-H460 lung = tested on: NCI-H460 lung
NCI-H522 lung = tested on: NCI-H522 lung
A549/ATCC NSCLC = tested on: A549/ATCC NSCLC
786-0 renal = tested on: 786-0 renal
COLO 205 colon = tested on: COLO 205 colon
DU-145 prostate = tested on: DU-145 prostate
K-562 leukemia = tested on: K-562 leukemia
MALME-3M melanoma = tested on: MALME-3M melanoma
MDA-MB-231 breast = tested on: MDA-MB-231 breast
RXF 393 renal = tested on: RXF 393 renal
SF-268 CNS = tested on: SF-268 CNS
SF-295 CNS = tested on: SF-295 CNS
SF-539 CNS = tested on: SF-539 CNS
UACC-257 melanoma = tested on: UACC-257 melanoma
M14 melanoma = tested on: M14 melanoma
HCT-15 colon = tested on: HCT-15 colon

SMILES | growth (NCI-H23 lung) | growth (NCI-H226 lung) | growth (NCI-H322M lung) [%] | growth (HOP-62 NSCLC) [%] | growth (NCI-H460 lung) [%] | growth (NCI-H522 lung) | growth (A549/ATCC NSCLC) [%] | growth (786-0 renal) [%] | growth (COLO 205 colon) [%] | growth (DU-145 prostate) [%] | growth (K-562 leukemia) [%] | growth (MALME-3M melanoma) [%] | growth (MDA-MB-231 breast) [%] | growth (RXF 393 renal) | growth (SF-268 CNS) [%] | growth (SF-295 CNS) | growth (SF-539 CNS) [%] | growth (UACC-257 melanoma) [%] | growth (M14 melanoma) [%] | growth (HCT-15 colon) [%]
O=C(OC[C@H]1O[C@H](OC(=O)c2cc(O)c(O)c(OC(=O)c3cc(O)c(O)c(O)c3)c2)[C@H](OC(=O)c2cc(O)c(O)c(OC(=O)c3cc(O)c(O)c(O)c3)c2)[C@@H](OC(=O)c2cc(O)c(O)c(OC(=O)c3cc(O)c(O)c(O)c3)c2)[C@@H]1OC(=O)c1cc(O)c(O)c(OC(=O)c2cc(O)c(O)c(O)c2)c1)c1cc(O)c(O)c(OC(=O)c2cc(O)c(O)c(O)c2)c1 | 19% | 7.2% (active) | 19.3 | 46.2 | 11.6 | -11% (active) | 34 | 18.5 | 55.1 | 30.3 | 31.5 | 49 | 23.5 | -12.7% (active) | 27.2 | 9.95% (active) | 29.3 | 60.2 | 17.6 | 28.6
Cc1cc(C(C)(C)c2cc(C)c(O)c(CN(C)C)c2)cc(CN(C)C)c1O | 105% | 96.5% | 70.7 | 99.8 | 101 | 85.7% | 97.7 | 73.1 | 89 | 97.1 | 76.6 | 57.7 | 59.5 | 61.5% | 101 | 100% | 80.3 | 85 | 77.7 | 80.8
O=C(Nc1ncc([N+](=O)[O-])s1)c1cccc([N+](=O)[O-])c1 | 9.05% (active) | 29.3% | 35.9 | 25.3 | 43.4 | 8.27% (active) | 81.8 | 18 | 77 | 84.6 | 23.3 | 40.3 | 62.3 | 25.1% | 64.2 | 23.3% | 28.4 | 58.6 |  | 47.8
Cc1nn(-c2ccccc2)c2c1oc(=O)c1cc(Cl)ccc12 | 107% | 96.3% | 90.5 | 91.6 | 107 | 113% | 102 | 100 | 120 | 169 | 106 | 106 | 94 | 116% | 90.6 | 109% | 97.9 | 99.7 |  | 99.4
NC(=O)c1ccccc1NC(=O)c1ccccc1Cl | 104% | 105% | 109 | 112 | 114 | 96.5% | 98.3 | 102 | 121 | 113 | 89.9 | 130 | 99.6 | 82.1% | 108 | 90.5% | 109 | 88.7 | 112 | 95.6
CCCc1cccc(CCC)c1O | 100% | 106% | 124 | 106 | 106 | 89.9% | 98.2 | 110 | 116 | 120 | 104 | 131 | 125 | 121% | 109 | 91.4% | 118 | 93.3 |  | 107
c1cnc2n[nH]c(Nc3ncnc4c3sc3ncccc34)c2c1 | 82.4% | 93.8% | 106 | 90.8 | 96 | 82.1% | 87.3 | 106 | 107 | 115 | 86.8 | 92.9 | 97.4 | 99.6% | 108 |  | 105 | 90.3 | 97.4 | 
CN(C(=O)c1ccccc1)N(C)C(=O)c1ccccc1 | 110% | 112% | 96.6 | 94.7 | 109 | 102% | 103 | 100 | 102 | 121 | 107 | 94.4 | 107 | 122% | 116 |  | 108 | 113 | 99.2 | 111

— PubChem BioAssay (NCI)
